In PubChem BioAssay (NCI):
The panel holds about 79,000 compounds, 15% with a hit somewhere; the sample as a whole holds those more often. A number with no mark means an inactive call. The source made the active and inactive calls. Rule as the data show it: active = growth inhibition above about 70%; inactive = the rest.

Assay: NCI Yeast Anticancer Drug Screen. Data for the sgs1 mgt1 strain (AID 161);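 also: 0% = growth of cultures given vehicle only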
Conditions: S. cerevisiae sgs1 mgt1 strain, active compounds read high
Procedure: Growth inhibition of yeast strains with defined genetic alterations is measured as a screen for potential anti-cancer activity. Selected strains with alterations in DNA damage repair or cell cycle control were exposed to compounds and growth inhibition was measured relative to vehicle treated controls. The strain used in this assay is sgs1 mgt1

[1] = at 5.0 µM (retest, dose inferred, filed as 0.5)
[2] = at 50.0 µM (retest, dose inferred, filed as 5.0)

In the case of `NP1(Oc2ccc(F)cc2)=NP(N)(Oc2ccc(F)cc2)=NP(Oc2ccc(F)cc2)(Oc2ccc(F)cc2)=N1` (stereo unspecified), the growth inhibition [1] is reported as 1%, the growth inhibition [2] is reported as 28% and the growth inhibition (at 50.0 µM) is reported as 97.9% (active).
`Oc1ccccc1N=Cc1ccc(Cl)cc1` showed a growth inhibition [1] of 20%, a growth inhibition [2] of 24% and a growth inhibition (at 50.0 µM) of 25.6%.
With `CC[C@@]1(OC(=O)CCC(=O)O)C(=O)OCc2c1cc1n(c2=O)Cc2cc3ccccc3nc2-1` the growth inhibition [1] was 30%, the growth inhibition [2] was 91% (active) and the growth inhibition (at 50.0 µM) was 76.3% (active).
For `N#C/C(=C1C=C/C(=N/O)c2ccccc2/1)c1ccccc1`, the growth inhibition [1] was 60%, the growth inhibition [2] was 97% (active) and the growth inhibition (at 50.0 µM) was 96.6% (active).
For `O=C1C=CC(=O)N1c1ccc(N2C(=O)C=CC2=O)cc1`, the growth inhibition [1] was -16%, the growth inhibition [2] was 100% (active) and the growth inhibition (at 50.0 µM) was 93.5% (active).
`COc1ccc(/C(C#N)=C/c2ccc(OC)c(OC)c2)cc1` showed a growth inhibition [1] of -15%, a growth inhibition [2] of 57% and a growth inhibition (at 50.0 µM) of 46.8%.
With `CCCCCC(=O)c1ccc(O)cc1O` the growth inhibition [1] was -5% and the growth inhibition [2] was 92% (active).
For `CCN1/C(=C/c2ccc3ccccc3[n+]2CC)C=Cc2ccccc21`, the growth inhibition [1] was 7%, the growth inhibition [2] was 98% (active) and the growth inhibition (at 50.0 µM) was 93% (active).
With `CCCCCCCCN1C(=O)c2ccccc2C1=O` the growth inhibition [1] was 1%, the growth inhibition [2] was 36% and the growth inhibition (at 50.0 µM) was 78.7% (active).
`CN(N=O)c1ccc(/C=C/c2ccnc3ccccc23)cc1` gave a growth inhibition [1] of 8%, a growth inhibition [2] of 43% and a growth inhibition (at 50.0 µM) of 47.3%.
In the case of `Cc1c(-c2ccccc2)[nH]c2ccccc12`, the growth inhibition [1] is reported as -1%, the growth inhibition [2] is reported as 99% (active) and the growth inhibition (at 50.0 µM) is reported as 93.5% (active).
In the case of `C=Cc1cnc([N+](=O)[O-])n1C`, the growth inhibition [1] is reported as 61%, the growth inhibition [2] is reported as 95% (active) and the growth inhibition (at 50.0 µM) is reported as 83.1% (active).
`CCCCCCCCCCCCCC(=O)OC(C)CCC1CCCO1` (stereo unspecified) gave a growth inhibition [1] of 3%, a growth inhibition [2] of 25% and a growth inhibition (at 50.0 µM) of 13.2%.
For `CCCCC(=O)c1c(O)nc2sccn2c1=O`, the growth inhibition [1] was 5%, the growth inhibition [2] was 28% and the growth inhibition (at 50.0 µM) was 89.2% (active).
